# Test results from ChEMBL document CHEMBL3988442, “University of Dundee, Small-Polar-MMV Screening Library” (2021).
# Among all 48,000 compounds or so, about 13,000 (27%) showed an effect of 50% or more. The list shows a part of the results.
# Tested on: Wolbachia pipientis
# Experiment: Anti-Wolbachia Cell-Based Screen
# Type: functional
# Parameters: scale not given: in the data most compounds retested in dose-response had high values
# Conditions: 5 µM
row,Compound,Percent Effect [%]
1,CCn1ncc(CN2CCC(O)(Cn3ccc4ncccc43)CC2)c1C,101.2
2,Cc1nc(C2CCCN(S(C)(=O)=O)C2)sc1Br (configuration not stated),114.6
3,Cc1ccc(C(=O)NC(C)CN2CCCC2=O)c(=O)[nH]1 (configuration not stated),-26.01
4,O=C(c1coc(-c2ccccc2)n1)N1CCCC1,6.616
5,COCCc1noc(CN2CCCC2Cn2nc(C)cc2C)n1 (configuration not stated),100.2
6,Cc1nccn1C1CCCN(C(=O)c2ccc(N(C)C)nn2)C1 (configuration not stated),121.5
7,Cc1cc(N)nc(SC2CCCN(Cc3ccccc3)C2=O)n1 (configuration not stated),-26.38
8,O=C(c1ccc2c(c1)CCCC2)N1CCCC(n2cncn2)C1 (configuration not stated),100.2
9,CCn1cnnc1CCNC(=O)CCNC(=O)c1ccccc1F,3.625
10,Cc1cccc2nc(CSCC(=O)Nc3nnc(C(C)C)s3)cc(=O)n12,122.4
11,Cn1nc(CN2CCCN(C3CCCC3)CC2)c2c(Cl)cccc21,4.033
12,CC[C@@H](CO)Nc1cc(-c2cn[nH]c2)ncn1,98.52
13,COCCNC(=O)Cn1cc2c(n1)c(C)nn2C(C)C,92.82
14,CN1CCN(C(=O)[C@H]2C[C@H]3[C@H](CCN3Cc3cccs3)O2)CC1.O=C(O)C(F)(F)F.O=C(O)C(F)(F)F,106.2
15,O=C(CCO)N1C[C@H]2CC[C@@H]1CN(C1Cc3ccccc3C1)C2,7.309
16,O=C(CCN1CCCC1C1CCCCC1)N1CCc2sccc2C1 (configuration not stated),3.149
17,CC(=O)N1CCCC1c1nccnc1NCc1cccnc1 (configuration not stated),106.4
18,CN1CCC(Cc2cc(N(C)C)ncn2)C1 (configuration not stated),110.8
19,COCCN(c1cc(C)nc2nc(C(F)(F)F)nn12)C1CCCC1,-0.8248
20,CCn1c(C)nnc1SCCNC(=O)CC1CCc2ccccc21 (configuration not stated),-3.198
21,Cc1nn(C)c(C)c1C1CCCN1C(=O)c1ccc(NC2CC2)nc1 (configuration not stated),-8.845
22,Cc1nc(N2CCC3(CCCN(CC4CC4)C3=O)C2)c2sccc2n1 (configuration not stated),-31.46
23,Clc1cnccc1N1CCCOCC1,1.077
24,COCC(C)Nc1ccc(-c2nc(Cc3ccc(F)cc3)no2)cn1 (configuration not stated),-40.71
25,c1ccc(CN2CCC(Cc3noc(C4CC4)n3)CC2)cc1,27.3
26,Cc1cc(CNC2CCc3nc(C(C)C)nn3C2)on1 (configuration not stated),128.3

row,Compound,Percent Effect [%]
1,Fc1ccccc1C1NCCc2cc3c(cc21)OCCO3 (configuration not stated),96.06
2,CN(CCn1cccn1)S(=O)(=O)c1cccc(F)c1C#N,-19.52
3,CCc1cc(NC(=O)c2cccc(OCC(F)(F)F)n2)[nH]n1,-13.74
4,CC(=O)N1CCC(c2nnc3ccc(C(=O)NCCN(C)C)cn23)C1 (configuration not stated),-5.924
5,Cc1ccc(CN2CCN(Cc3ccncc3)CC2=O)cc1,-11.1
6,CC(NCc1ccc(F)cc1)c1ccc(S(C)(=O)=O)cc1 (configuration not stated),8.945
7,Cn1ccnc1CN1CCOCC(Cc2ccccn2)C1 (configuration not stated),-4.289
8,Cc1cc(C)n(CC2CN(Cc3cscn3)CCO2)n1 (configuration not stated),-9.283
9,CCN(C)S(=O)(=O)N1CCCC(c2cccc(C(=O)O)c2)C1 (configuration not stated),10.58
10,CC(C)c1cc(NCC(O)c2ccncc2)n2nccc2n1 (configuration not stated),-8.35
11,O=C(COCC1CC1)NCC(c1ccccc1)N1CCc2sccc2C1 (configuration not stated),1.717
12,CC(C)NC(=O)N1CCCC(c2nnc(CN3CCOCC3)n2C)C1 (configuration not stated),7.81
13,COC(=O)c1cccn1C1CCN(C(=O)c2cc(F)ccc2F)CC1,16.29
14,CN(Cc1cnccn1)C(=O)c1ccc(CSc2nnc[nH]2)o1,-27.79
15,CC(=O)N1CCC(c2nc(Cc3ccccc3)no2)C1 (configuration not stated),-18.53
16,CN(C)c1ncccc1CNC(=O)c1csc(Br)c1,-2.901
17,CCN(CC(=O)Nc1c(C)n[nH]c1C)CC(O)c1ccc(C)cc1 (configuration not stated),-7.699
18,CCN(CCNC(=O)c1ccccc1OCCOC)C1CC1,11.11
19,CC(C)NC(=O)CN1CCC2(CC1)OCCO2,-0.8474
20,Cc1cc(CCCC(=O)NC2CCN(C)C2=O)c(C)s1 (configuration not stated),-2.482
21,CCOCCC(=O)N1CCCN(c2ccccc2C)CC1,0.9002
22,Cc1cc2nc(CO[C@H]3CN(C4CCCCC4)C[C@H]3F)[nH]c2cc1C,9.281
23,CC(=O)N1CCN(c2nc(C(F)(F)F)nc3sc(C)c(C)c23)CC1,10.88
24,Cn1cc(C#N)cc1C(=O)Nc1ccc(CN2CCOCC2)cn1,-7.398
25,CCS(=O)(=O)N1CCC2(CC1)CC(OCC1CC1)CO2 (configuration not stated),-14.92
26,CN(C)C(=O)Cn1ccc2cc(NC(=O)N3CCSCC3)ccc21,-2.006

row,Compound,Percent Effect [%]
1,COc1ccc(CCn2ccnc2-c2cc3n(n2)CCCNC3)cc1,-17.25
2,CCN1CCN(Cc2nc(CCc3ccccc3)n[nH]2)CC1,14.2
3,CN(C)C(=O)C1CCN(c2cncc(-n3cccn3)n2)CC1,6.063
4,CC1CN(C)CCN1C(=O)c1cnc2c(cnn2C2CCCC2)c1 (configuration not stated),101.7
5,CC(C)CC(NC(=O)c1cnn(C)c1)C(=O)Nc1cc[nH]n1 (configuration not stated),-3.159
6,COc1ccc2c(ccn2CC(=O)Nc2n[nH]c(CC(C)C)n2)c1,220.2
7,C1CCC(c2nc3c(c(N4CC(N5CCOCC5)C4)n2)CCNCC3)C1,-4.65
8,CCc1nc(CC(=O)N2CCOCC2c2ncon2)cs1 (configuration not stated),-4.331
9,CCSc1ncc(Cl)c(C(=O)NC(CCSC)C(=O)O)n1 (configuration not stated),88.5
10,CC(C)c1ncncc1C(=O)N1CCCN(Cc2cccs2)CC1,14.44
11,COc1cc(F)ccc1N(C)Cc1ccccn1,9.437
12,CCCS(=O)(=O)N1CC[C@@H]2[C@@H]1CC(=O)N2Cc1csc(C)n1,71.41
13,CC(C)CN1CCc2c(CN(C)Cc3ccco3)cncc2C1.Cl.Cl.Cl,112.5
14,CC(C)(C)CN[C@@H]1CO[C@H](CNC(=O)Nc2ccccc2)[C@H]1O,-16.93
15,NC(=O)COc1ccc(CN2CCNC(C(=O)NC3CC3)C2)cc1Cl (configuration not stated),-45.28
16,CCN(C(=O)Cc1ccc(NC(=O)NC2CC2)cc1)c1ccccc1,-0.9902
17,COc1cccc(CN2CC(O)CN(S(C)(=O)=O)CC2=O)c1OC (configuration not stated),96.57
18,O=C(O)C(F)(F)F.O=C(c1ccco1)N1C[C@@H]2CCN(c3cccnc3)C[C@@H]2C1,15.12
19,Cc1nc(C)c(CN2CCC(N(C)Cc3noc(C4CC4)n3)C2)s1 (configuration not stated),84.99
20,Cc1c(CS(C)(=O)=O)cccc1NCCCC1CCCC1,-1.975
21,COC(=O)C(C)(C)NC(=O)C1CC(=O)N(C)C1 (configuration not stated),-1.781
22,COc1ccc(-c2nnc(C(C)N3CCC4(CC3)OCCO4)o2)cc1 (configuration not stated),-10.61
23,O=C(c1ccncc1)N1Cc2ccccc2OC2(CCOCC2)C1,-8.514
24,O=C(NC1CCc2c(ccc(=O)n2CC2CC2)C1)c1cscn1 (configuration not stated),-44.11
25,Cc1nc(CCNc2ccc(-c3nc(C)c(C)c(=O)[nH]3)cn2)cs1,1.722
26,CCCc1nnc(SCC(=O)Nc2cc(C(C)(C)C)nn2C)[nH]1,5.759

row,Compound,Percent Effect [%]
1,CC1(C)CNC(=O)c2nc(C3CCCN(C(=O)C4CC4)C3)[nH]c2C1 (configuration not stated),-1.543
2,CCc1c(C(=O)NCC(=O)OCC2CC2)cnn1-c1ccc(C)cc1,-8.085
3,FC(F)(F)C1CCCn2c(CNCc3ccsc3)nnc21 (configuration not stated),5.709
4,Cc1cnc(N2CCC3(CC2)CC(N(C)Cc2ccncc2)C3)nc1.O=C(O)C(F)(F)F.O=C(O)C(F)(F)F,-8.3
5,CNC(=O)c1cccc(CNC(=O)C2CC(=O)N(CCN(C)C)C2)c1 (configuration not stated),-3.95
6,Cc1nn(-c2ccccc2)c(C)c1CC(=O)NC1CC(=O)N(C)C1 (configuration not stated),10.3
7,C[C@]1(O)CN(Cc2ncccc2F)CC[C@@H]1Oc1cccc(F)c1,113.6
8,CCn1ncc(S(=O)(=O)N[C@@H]2CC[C@@H](n3ccnc3)[C@@H]2O)c1C,136.9
9,Cc1noc(C)c1C(=O)N1C[C@H]2CCC[C@@]2(COc2ccccn2)C1.O=C(O)C(F)(F)F,-9.504
10,O=C(CN(Cc1cccs1)C1CCS(=O)(=O)C1)NCCc1cccs1 (configuration not stated),4.084
11,Cc1ccc(C(=O)N2C[C@@H]3CC[C@H](C2)N(Cc2ccccc2)C3)cn1,101.3
12,Oc1cc(CN2CCCCC2c2cccnc2)nc2c(F)cccc12 (configuration not stated),-16.88
13,CC(C)n1cc(S(=O)(=O)N2CCCCC2)cn1,6.255
14,O=C(C1CC(F)(F)C1)N1C[C@@H]2CN(Cc3ccsc3)CCO[C@@H]2C1.O=C(O)C(F)(F)F,8.794
15,CCOCCN1CCN(C(C)C(=O)Nc2ccnn2C(C)C)CC1 (configuration not stated),-7.106
16,CC(C)Oc1cccc(CC(=O)NC2CCN(CC(N)=O)CC2)c1,-2.756
17,CC(=O)N1CCC2(CC1)c1ncc(-c3ccccc3)n1CCN2C,98.56
18,CS(=O)(=O)N1CCC(c2nnc(Cn3ccnc3)n2C2CC2)CC1,-22.9
19,CC(C)Cn1cc(NC(=O)NCC2CCN(c3ccccc3)C2)cn1 (configuration not stated),-4.161
20,c1cc(-c2cnc(NC3CC3)nc2[C@H]2CCCO2)ccn1,171.5
21,COc1cnc(N2C[C@@H](CN3CCOCC3)C[C@H](CO)C2)nc1,15.13
22,CN1CC[C@H]2CN(C(=O)c3ccc4sc5c(c4c3)CCNC5=O)C[C@H]21,3.711
23,CC(C)CCc1nc(CN2CCOC(Cn3cncn3)C2)cs1 (configuration not stated),124.3
24,CC(=O)N1CCn2c(COCc3csc(C)n3)cnc2C1C (configuration not stated),17.55
